Results published in PubChem BioAssay (Tox21).
Several values for one entry are separate records, joined by “and”; a condition that tells them apart may be missing. Identical values can stand only once. Inconclusive results are not listed. Where a call stands in place of a potency, no number is given. Activity calls are given as the source filed them. Calls follow the shape of the full dose curve.

Molecular target: Thyrotropin receptor (Homo sapiens) (UniProt P16473)
Experiment: qHTS assay to identify small molecule agonists of the thyroid stimulating hormone receptor (TSHR) signaling pathway (AID 1224843); also: nearly all actives have a fitted effect of over 45% in size; also: potency is read from the fitted curve at half-maximal effect
Conditions: TSHR-HEK293 cells, cAMP HTRF, agonist mode, 30 min; series mostly up to 92.4 µM
Procedure, shortened: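 Compounds are titrated over 15 concentrations, in triplicate, onto TSHR-HEK293 cells seeded at 800/well. Plates sit 30 min at room temperature before cAMP-d2 and anti-cAMP cryptate are added; signal is read after a further hour.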

Sequence of Thyrotropin receptor (Homo sapiens) (P16473 whole entry, looked up): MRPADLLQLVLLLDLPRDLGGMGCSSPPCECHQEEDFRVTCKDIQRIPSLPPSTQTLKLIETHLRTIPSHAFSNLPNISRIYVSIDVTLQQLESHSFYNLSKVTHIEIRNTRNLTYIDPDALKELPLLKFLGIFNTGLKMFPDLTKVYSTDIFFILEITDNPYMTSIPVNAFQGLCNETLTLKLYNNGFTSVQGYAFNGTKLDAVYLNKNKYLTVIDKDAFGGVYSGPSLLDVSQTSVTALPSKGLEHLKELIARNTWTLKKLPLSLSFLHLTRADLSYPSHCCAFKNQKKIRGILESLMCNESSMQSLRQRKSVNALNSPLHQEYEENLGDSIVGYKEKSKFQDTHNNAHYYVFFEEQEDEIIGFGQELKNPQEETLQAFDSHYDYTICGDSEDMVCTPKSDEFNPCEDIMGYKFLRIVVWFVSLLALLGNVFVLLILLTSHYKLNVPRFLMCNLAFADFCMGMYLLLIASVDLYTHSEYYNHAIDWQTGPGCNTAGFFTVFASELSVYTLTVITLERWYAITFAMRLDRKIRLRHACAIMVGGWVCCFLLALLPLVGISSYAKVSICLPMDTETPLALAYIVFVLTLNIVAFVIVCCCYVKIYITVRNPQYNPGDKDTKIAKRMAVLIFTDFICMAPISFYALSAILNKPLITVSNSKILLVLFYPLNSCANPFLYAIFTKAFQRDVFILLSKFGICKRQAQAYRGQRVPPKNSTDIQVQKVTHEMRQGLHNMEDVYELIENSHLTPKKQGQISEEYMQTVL

Compound	Potency
O=P(O)(O)CCCl	inactive
CCN(CC)N=O	inactive
O=P(Oc1ccccc1)(Oc1ccccc1)Oc1ccccc1	12.1 µM (active) and 9.69 µM (active)
N#Cc1cc(Br)c(O)c(Br)c1	inactive
CCOc1cc(C=O)ccc1O	inactive
CC(C)Oc1cc(-n2nc(C(C)(C)C)oc2=O)c(Cl)cc1Cl	inactive
COP(=S)(OC)Oc1ccc([N+](=O)[O-])cc1	inactive
COc1ccc(C=O)cc1	inactive
C=C(C)[C@H]1Cc2c(ccc3c2O[C@@H]2COc4cc(OC)c(OC)cc4[C@@H]2C3=O)O1	24.7 µM (active) and 17.2 µM (active) and 26.6 µM (active)
c1nc[nH]n1	inactive

Test system: not listed separately
Experiment: qHTS assay to identify small molecule agonists of the hypoxia (HIF-1) signaling pathway - cell viability counter screen (AID 1224844); also: nearly all actives have a fitted effect of over 50% in size
Conditions: HRE-bla ME-180 viability, CellTiter-Glo luminescence, 17 h; series mostly up to 76.8 µM
Procedure, shortened: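 HRE-bla ME-180; 0.5% dFBS; cpd 17 h, 37C, 5% CO2; CellTiter-Glo lum., 30 min RT, post-FRET read, same wells.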

Compound	Potency
N#CC(Br)Br	inactive
CCN(N=O)C(N)=O	inactive
Cc1cc(C)cc(C)c1	inactive
Oc1c(Cl)c(Cl)c(Cl)c(Cl)c1Cl	inactive
COP(=O)(OC)OC	inactive
CCC(C)(C)c1ccc(O)cc1	inactive
C1=Cc2cccc3cccc1c23	inactive
Oc1cc(Cl)ccc1Cl	inactive
Cc1ccc(OP(=O)(Oc2ccc(C)cc2)Oc2ccc(C)cc2)cc1	inactive
CCN(CC)C(=O)/C(Cl)=C(\C)OP(=O)(OC)OC	inactive
Nn1cnnc1	inactive
O=[N+]([O-])c1cccc2ccccc12	inactive
N#CCCCl	inactive
O=S(=O)(Oc1ccc(Cl)cc1)c1ccc(Cl)cc1	inactive
C=C(C)C(=O)OCC1CO1 (stereo not drawn)	inactive
Nc1cccnc1	inactive
O=Cc1ccco1	inactive
CCCCC(CC)COC(=O)Cl (stereo not drawn)	inactive
